# According to PubChem BioAssay (EPA / NIEHS):
# Several values for one entry are separate records, joined by “and”; a condition that tells them apart may be missing. Equal entries are not always repeated. Records with an inconclusive call do not appear. Activity calls are given as the source filed them. Rule for the calls: active = hit-call score of the fitted dose curve at least 0.9, where 1 is the maximum; inconclusive = response in the unintended direction; inactive = score below 0.9.
# Target: Peroxisome proliferator-activated receptor gamma (Homo sapiens) (UniProt P37231)
# Assay: ATG_hPPARg_XSP2: Attagene TRANS-FACTORIAL Multi-Species (XSP2) HepG2 Assay for human Peroxisome Proliferator-activated Receptor gamma (PPARg) (AID 2283829);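 note: actives raise reporter mRNA above DMSO so AC50 reflects PPARg activation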
# Procedure: ATG_XSP2_multi-species_TRANS is a cell-based, multiplexed assay created by modifying the existing Attagene TRANS-FACTORIAL system to include a panel of nuclear receptors from some or all the following species: human (Homo sapiens), mouse (Mus musculus), frog (Xenopus laevis), zebrafish (Danio rerio), chicken (Gallus gallus), and turtle (Chrysemys picta). The ECOTOX-FACTORIAL format uses HepG2, a human liver cell line, with measurements taken at 24 hours after chemical dosing in a 24-well plate. Xsp2 included 3 nM 6-alpha-fluorotestosterone and 1.5 nM norgestrel to stimulate the androgen receptor.ATG_hPPARg_XSP2 is one of 29 assay components measured or calculated from the ATG_XSP2_multi-species_TRANS assay. It is designed to make measurements of mRNA induction, a form of inducible reporter, as detected with fluorescence intensity signals by Reverse transcription polymerase chain reaction (RT-PCR) and Capillary electrophoresis technology.The assay endpoint ATG_hPPARg_XSP2 was analyzed in the positive analysis fitting direction relative to DMSO as the negative control and baseline of activity. Using a type of inducible reporter, measures of mRNA for gain-of-signal activity can be used to understand the reporter gene at the transcription factor-level as they relate to the gene PPARg. Furthermore, this assay endpoint can be referred to as a primary readout, because this assay has produced multiple assay endpoints where this one serves a reporter gene function. To generalize the intended target to other relatable targets, this assay endpoint is annotated to the nuclear receptor intended target family, where the subfamily is non-steroidal.
# Human liver HepG2 cells are transiently transfected with multiple reporter transcription units (MRTUs) in 6-well plates using FuGene 6 reagent (Roche; 3 ml FuGene/1 mg DNA). The MRTU constructs are regulated by a cis-regulating element (promoter). […] A major difference between the CIS and TRANS system is that in CIS activities of endogenous TFs are measured, whereas the TRANS assay evaluates changes in activities of exogenous, chimeric NR-Gal4 proteins. […] At the end of 24 hour incubation, total RNA was isolated using TriZol reagent (Invitrogen). The isolated RNA is then reverse-transcribed using oligo(dT) primer and Mo-MLV reverse transcriptase (Invitrogen) with DNAse I (Ambion) treatment for 30 min. The one-tenth of the produced cDNA was amplified by PCR using Taq DNA polymerase (Invitrogen) and two reporter sequence-specific primers. The PCR products were fluorescently labeled by primer extension with 6-arboxyfluorescein (6-FAM) 5'-labeled reporter sequence-specific primer (2 min at 95 C, 20 s at 68 C and 10 min at 72 C) and these products were digested with 5U of HpaI (New England Biolabs) for 2h at 37 C. The fragments were purified using Qiaquick PCR columns (Qiagen), analyzed on an ABI 3130xL genetic analyzer (Applied Biosystems) with peak positions identified by using a set of X-rhodamine (ROX)-labeled MapMarker1000 molecular weight standards (BioVentures). The raw capillary electrophoresis data was processed using Attagraph software (Attagene).
# Sequence of Peroxisome proliferator-activated receptor gamma (Homo sapiens) (P37231 whole entry, looked up): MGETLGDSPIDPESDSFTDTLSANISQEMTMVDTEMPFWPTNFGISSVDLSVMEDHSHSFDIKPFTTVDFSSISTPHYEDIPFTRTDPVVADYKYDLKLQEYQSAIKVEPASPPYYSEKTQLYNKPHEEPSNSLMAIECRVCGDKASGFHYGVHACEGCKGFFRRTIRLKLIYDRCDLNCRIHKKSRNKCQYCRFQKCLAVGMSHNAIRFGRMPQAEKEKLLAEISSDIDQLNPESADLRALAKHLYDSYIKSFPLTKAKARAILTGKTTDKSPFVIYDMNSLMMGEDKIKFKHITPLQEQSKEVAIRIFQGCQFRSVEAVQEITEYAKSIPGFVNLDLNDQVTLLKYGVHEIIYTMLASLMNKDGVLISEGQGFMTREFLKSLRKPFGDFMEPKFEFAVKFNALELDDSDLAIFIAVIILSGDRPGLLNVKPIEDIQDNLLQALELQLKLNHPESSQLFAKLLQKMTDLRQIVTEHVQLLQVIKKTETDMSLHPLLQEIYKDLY
Structure (SMILES),AC50,outcome
CC(C)C1CCC(Cc2ccc(Cl)cc2)C1(O)Cn1cncn1 (stereo not drawn),3.93 µM (active),
Oc1c(I)cc(I)cc1I,12 µM (active) and 10.4 µM (active),
Oc1ccc(-c2ccccc2)cc1,63.1 µM (active) and 100 µM (active),
C[C@H]1CCCC(=O)CCC/C=C/c2cc(O)cc(O)c2C(=O)O1,,inactive
O=S(=O)(c1ccc(Cl)cc1)c1ccc(Cl)cc1,11.4 µM (active) and 6.91 µM (active),
COP(=O)(OC)O/C(=C\Cl)c1cc(Cl)c(Cl)cc1Cl,15 µM (active),
O=C1C2(Cl)C3(Cl)C4(Cl)C(Cl)(Cl)C5(Cl)C3(Cl)C1(Cl)C5(Cl)C24Cl (stereo not drawn),,inactive
CC12CC1(C)C(=O)N(c1cc(Cl)cc(Cl)c1)C2=O (stereo not drawn),,inactive
CC(=O)C=C(C)C,,inactive
C[C@]12CCC(=O)C[C@@H]1CC[C@@H]1[C@@H]2CC[C@]2(C)[C@@H](O)CC[C@@H]12,,inactive
Clc1ccc(C2(Cn3cncn3)CC(Br)CO2)c(Cl)c1 (stereo not drawn),,inactive
C[C@]12CC[C@H](O)CC1=CC[C@@H]1[C@@H]2CC[C@]2(C)C(=O)CC[C@@H]12,,inactive
CC1(C)CCC(Cc2ccc(Cl)cc2)C1(O)Cn1cncn1 (stereo not drawn),,inactive
